Reference: PubChem BioAssay (NCATS)
Results filed as inconclusive are left out. Active and inactive are the calls of the source. Unless noted, calls follow the shape of the full dose curve. Peptide text beside a SMILES is read from it.

Assays:
[1] = qHTS for Inhibitors of the Functional Ribonucleoprotein Complex (vRNP) of Lassa (LASV) Arenavirus: LASV Primary Screen - GLuc reporter signal (AID 1347082; calls by dose curve; tested in HEK293 reporter line; also: nearly all actives have a fitted effect of over 60% in size)
[2] = qHTS for Inhibitors of the Functional Ribonucleoprotein Complex (vRNP) of Lassa (LASV) Arenavirus: Viability assay - alamar blue signal for LASV Primary Screen (AID 1347083; calls by dose curve; tested in HEK293 reporter line; also: nearly all actives have a fitted effect of over 80% in size)
[3] = qHTS for Inhibitors of the Functional Ribonucleoprotein Complex (vRNP) of Lymphocytic Choriomeningitis Arenaviruses (LCMV): Viability assay - alamar blue signal for LCMV Primary Screen (AID 1347085; calls by dose curve; tested in HEK293 reporter line; also: nearly all actives have a fitted effect of over 80% in size)
[4] = molecular target: Nucleoprotein (Lymphocytic choriomeningitis virus (strain Armstrong)) (UniProt P09992); assay: qHTS for Inhibitors of the Functional Ribonucleoprotein Complex (vRNP) of Lymphocytic Choriomeningitis Arenaviruses (LCMV): LCMV Primary Screen - GLuc reporter signal (AID 1347086); also: nearly all actives have a fitted effect of over 70% in size

Measured: Potency
Also: series mostly up to about 57 µM.

Sequence of Nucleoprotein (Lymphocytic choriomeningitis virus (strain Armstrong)) (P09992 whole entry, looked up): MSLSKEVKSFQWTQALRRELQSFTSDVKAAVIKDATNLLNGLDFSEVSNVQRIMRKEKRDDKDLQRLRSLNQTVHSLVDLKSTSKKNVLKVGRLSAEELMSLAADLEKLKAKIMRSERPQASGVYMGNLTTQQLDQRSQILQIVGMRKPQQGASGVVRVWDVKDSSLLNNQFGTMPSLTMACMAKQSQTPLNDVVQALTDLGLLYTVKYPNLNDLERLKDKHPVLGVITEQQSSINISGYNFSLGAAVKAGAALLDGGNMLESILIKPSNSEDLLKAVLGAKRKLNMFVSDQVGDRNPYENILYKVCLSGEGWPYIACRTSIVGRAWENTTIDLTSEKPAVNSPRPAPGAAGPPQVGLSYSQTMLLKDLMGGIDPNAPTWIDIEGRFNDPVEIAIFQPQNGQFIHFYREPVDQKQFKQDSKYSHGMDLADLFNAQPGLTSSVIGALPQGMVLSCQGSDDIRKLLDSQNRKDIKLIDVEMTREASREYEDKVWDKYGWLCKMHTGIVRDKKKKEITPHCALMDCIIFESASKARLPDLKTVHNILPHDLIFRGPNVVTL

Cc1[nH]c(=O)c(C#N)cc1-c1ccc2nccn2c1
inactive: all assays above

COc1ccc(CCN(C)CCCC(C#N)(c2cc(OC)c(OC)c(OC)c2)C(C)C)cc1OC (stereo not given)
inactive: all assays above

CNc1c2c(nn1C)CCCC2
inactive: all assays above

COc1ccc2nc(NC(=O)Nc3ccccc3)sc2c1
inactive: all assays above

C#C[C@]1(O)CC[C@H]2[C@@H]3CCC4=CC(=O)CC[C@@H]4[C@H]3CC[C@@]21C
inactive: all assays above

CC(C)NCC(O)c1ccc2ccccc2c1 (stereo not given)
inactive: all assays above

CC1(C)[C@@H](OC(=O)CCC(=O)O)CC[C@]2(C)[C@H]3C(=O)C=C4[C@@H]5C[C@@](C)(C(=O)O)CC[C@]5(C)CC[C@@]4(C)[C@]3(C)CC[C@@H]12
inactive: all assays above

O=C(CCN1CCN2CCCC2C1)N1c2ccccc2Sc2ccc(Cl)cc21 (stereo not given)
inactive: all assays above

CCN(CC)CCOC(=O)C(Cc1cccc2ccccc12)CC1CCCO1 (stereo not given)
inactive: all assays above

C=CCCCCCCCCC(=O)O
inactive: all assays above

FC(F)(F)C(Cl)Br (stereo not given)
inactive: all assays above

C[C@H]1C[C@H]2[C@@H]3CCC4=CC(=O)C=C[C@]4(C)[C@@]3(Cl)[C@@H](O)C[C@]2(C)[C@@]1(O)C(=O)CO
inactive: all assays above

N[C@@H](CSCCCO)C(=O)O
inactive: all assays above

O=S(=O)(c1cccc2cnccc12)N1CCCNCC1
inactive: all assays above

CC(=O)N(CC(O)CN(C(C)=O)c1c(I)c(C(=O)NCC(O)CO)c(I)c(C(=O)NCC(O)CO)c1I)c1c(I)c(C(=O)NCC(O)CO)c(I)c(C(=O)NCC(O)CO)c1I (stereo not given)
inactive: all assays above

Cc1c(C)c2c(c(C)c1OC(=O)CCC(=O)OCCO)CC[C@@](C)(CCC[C@H](C)CCC[C@H](C)CCCC(C)C)O2
inactive: all assays above

O=C1NC2CCCCN2C12CCN(CCCN1c3ccccc3CCc3ccc(Cl)cc31)CC2 (stereo not given)
inactive: all assays above

CCN(CC)CC(=O)Nc1c(C)cccc1C
inactive: all assays above

CC1(C)CCC(C)(C)c2cc(NC(=O)c3ccc(C(=O)O)cc3)ccc21
inactive: all assays above

Oc1ccc(C(O)CNCCCCCCNCC(O)c2ccc(O)c(O)c2)cc1O (stereo not given)
inactive: all assays above

CC(C)C(=O)OCc1cccc(OC(=O)[C@@H]2N3C(=O)[C@@H](NC(=O)Cc4ccccc4)[C@H]3SC2(C)C)c1
inactive: all assays above

CCCCCCCCOc1ccccc1C(=O)Nc1ccc(C(=O)OCC[N+](C)(CC)CC)cc1
inactive: all assays above

CCOc1ccccc1O[C@H](c1ccccc1)[C@H]1CNCCO1
inactive: all assays above

CCOC(=O)C(C)(C)Oc1ccc(Cl)cc1
inactive: all assays above

CCOc1cc(N)c(Cl)cc1C(=O)NCC1CN(Cc2ccc(F)cc2)CCO1 (stereo not given)
inactive: all assays above

O=C(O)c1ccc(OCCN2CCCCC2)cc1
inactive: all assays above

CCCCCCCCCCCCOS(=O)(=O)O
inactive: all assays above

CN1CCC(=C2c3ccccc3CCc3sccc32)CC1
inactive: all assays above

NCCc1ccc(O)c(O)c1
inactive: all assays above

O=C(Nc1ccc(C(=O)O)c(O)c1)c1ccccc1
inactive: all assays above

CCOCCOC(=O)/C=C/c1ccc(OC)cc1
inactive: all assays above

CN(C)CCN(Cc1cccs1)c1ccccn1
inactive: all assays above

COc1cc(NS(=O)(=O)c2ccc(N)cc2)nc(OC)n1
inactive: all assays above

COc1cc2c(cc1OC)C(C(C(=O)N(CCc1ccc(OC)c(OC)c1OC)CCc1ccc(OC)c(OC)c1OC)c1ccccc1)=NCC2 (stereo not given)
inactive: all assays above

C[C@@H]1C[C@H]2[C@@H]3C[C@H](F)C4=CC(=O)C(Cl)=C[C@]4(C)[C@@]3(F)[C@@H](O)C[C@]2(C)[C@@]1(O)C(=O)CO
inactive: all assays above

CCCCCCOC(=O)NC(=N)c1ccc(NCc2nc3cc(C(=O)N(CCC(=O)OCC)c4ccccn4)ccc3n2C)cc1
inactive: all assays above

CC(=O)OC[C@H]1O[C@@](COC(C)=O)(O[C@H]2O[C@H](COC(C)=O)[C@@H](OC(C)=O)[C@H](OC(C)=O)[C@H]2OC(C)=O)[C@@H](OC(C)=O)[C@@H]1OC(C)=O
inactive: all assays above

N[C@H](Cc1c[nH]c2ccccc12)C(=O)O
inactive: all assays above

COC1=C(OC)C(=O)C(CCCCCCCCCCO)=C(C)C1=O
inactive: all assays above

CCN(CC)CC(=O)OCC(=O)[C@@]1(O)CC[C@H]2[C@@H]3CCC4=CC(=O)CC[C@]4(C)[C@H]3[C@@H](O)C[C@@]21C
inactive: all assays above

CC(C)NCCCC1(C(N)=O)c2ccccc2-c2ccccc21
inactive: all assays above

Cc1cc(O)c(C(C)C)cc1Cl
inactive: all assays above

c1cc(CN2CCCCC2)cc(OCCCNc2nc3ccccc3s2)c1
inactive: all assays above

O=C1Nc2ccccc2C1(c1ccc(O)cc1)c1ccc(O)cc1
inactive: all assays above

CCc1cc(Cl)c(OC)c(C(=O)NC[C@@H]2CCCN2CC)c1O
inactive: all assays above

C=C1c2cccc(O)c2C(O)=C2C(=O)[C@]3(O)C(O)=C(C(N)=O)C(=O)[C@@H](N(C)C)[C@@H]3[C@@H](O)[C@H]12
inactive: all assays above

CCOC(=O)COc1ccc2c(C)c(CCN(CC)CC)c(=O)oc2c1Cl
inactive: all assays above

OC[C@]1(O)OC[C@@H](O)[C@H](O)[C@@H]1O
inactive: all assays above

C[N+]12CCC(CC1)C(OC(=O)C(O)(c1ccccc1)c1ccccc1)C2 (stereo not given)
inactive: all assays above

NCc1ccccc1Sc1ccccc1CO
inactive: all assays above

CC(=O)Oc1ccc(C(=C2CCCCC2)c2ccc(OC(C)=O)cc2)cc1
inactive: all assays above

Cc1c(N)cccc1C(F)(F)F
inactive: all assays above

CC(=O)c1ccc2c(c1)N(CCCN(C)C)c1ccccc1S2
inactive: all assays above

OC[C@H]1O[C@@H](O[C@@H]2[C@@H](CO)O[C@](O)(CO)[C@H]2O)[C@H](O)[C@@H](O)[C@H]1O
inactive: all assays above

O=C(O)Cc1ccc(CCNS(=O)(=O)c2ccc(Cl)cc2)cc1
inactive: all assays above

CN(C)CCCN1c2ccccc2Sc2ccc(C(F)(F)F)cc21
inactive: all assays above

C=CCOc1cc(Cl)ccc1C(=O)NCCN(CC)CC
inactive: all assays above

CC(=O)N[C@@H](CO)C(=O)N[C@@H](CC(=O)O)C(=O)N[C@@H](CCCCN)C(=O)N1CCC[C@H]1C(=O)O (Ac-SDKP-OH)
inactive: all assays above

NNc1nnc(NN)c2ccccc12
inactive: all assays above

CC(=O)O[C@H]1CC[C@@]2(C)C(=CC[C@@H]3[C@@H]2CC[C@]2(C)C(C(C)=O)=CC[C@@H]32)C1
inactive: all assays above
